Here are results for 22 molecules from PubChem BioAssay (Tox21).

SMILES strings stand for the structures. Values joined by “and” are separate entries in the source; they are usually repeats but may differ in a detail not shown here. Equal entries are not always repeated. Inconclusive results are not listed. Values without a mark were called inactive. Active and inactive are the calls of the source. Calls follow the shape of the dose curve; as a rule, active = well fitted inhibition curve with a large enough effect in the repeat runs; inconclusive = weak or mixed curves, or effect the other way; inactive = no such curve, though single readings can be large or run the other way.
% is scaled to controls: 0 for no effect and ±100 for the full control effect; potency is read from the fitted curve at half-maximal effect.

The nature of the assay: qHTS assay to identify small molecule antagonists of the retinoic acid receptor (RAR) signaling pathway (AID 1159552; also: nearly all actives have a fitted effect of over 50% in size). The following applies: C3RL4 RARE luciferase reporter, retinol-stimulated, 6 h; series mostly up to 92.4 µM; activity, negative = inhibition: at the top concentration. A digest of the protocol:
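RARE-luc C3RL4 cells; cpds + 1 uM (final) retinol, 6 hr, 37 C/5% CO2; luciferase reagent, 30 min RT, luminescence readout. Inhibitors of retinol-driven signal scored.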
For `O=C(c1ccc(O)c(O)c1)c1ccc(O)cc1O`, the “activity, negative = inhibition” value was -20%.

With `CCOC(=O)NNc1ccc(N(CC)CC(C)O)nn1` (configuration not stated), the “activity, negative = inhibition” value is -9.27% [at 42.5 µM].

With `CCC(=O)C(=O)CC`, the “activity, negative = inhibition” value is 8.72%. On the same count and under the same terms, the value for `COc1ccc(-c2coc3cc(O)ccc3c2=O)cc1` was 130%. Regarding `C#CC1(O)CC[C@H]2[C@@H]3CCC4=CCCC[C@@H]4[C@H]3CC[C@@]21C` (some centres not stated), the Potency is 48.6 µM (active) and 23.7 µM (active). Turning to `OC12N=C(c3ccccc3)SC1Cc1cc(Cl)ccc12` (configuration not stated), the “activity, negative = inhibition” value is 40.2%. The same measure, in the same setting: as for `Cc1cc(-c2ccc(N=Nc3cc(S(=O)(=O)O)c4ccccc4c3N)c(C)c2)ccc1N=Nc1cc(S(=O)(=O)O)c2ccccc2c1N`, the figure is -24.3%; as for `Nc1nc2c(ncn2COCCO)c(=O)[nH]1`, -12.8% [at 42.5 µM]; as for `CCCCCC(C)OC(=O)COc1ccc(Cl)c2cccnc12` (configuration not stated), -7.56%. Turning to `CCO[Si](OCC)(OCC)OCC`, the “activity, negative = inhibition” value was 23.6%. On the same count and under the same terms, the value for `CN(C)Cc1ccccc1O` was -0.0236%. On the same count and under the same terms, as for `CC(C)=CCC1=C(O)c2ccccc2C(=O)C1=O`, the figure is -4.71%. Consider `C=Cc1cccc(C)c1`, for which the Potency entry is “inactive”. As for `CCc1ccc(Br)cc1`, the “activity, negative = inhibition” value was -3.27%. As to `OC/C=C/CO`, the “activity, negative = inhibition” value is 20.6%. Take `C#C[C@]1(O)CC[C@H]2[C@@H]3[C@H](C)CC4=C(CCC(=O)C4)[C@H]3CC[C@@]21C`: the Potency is 29.8 µM (active). `O=S(=O)(O)c1ccccc1/C=C/c1ccc(-c2ccc(/C=C/c3ccccc3S(=O)(=O)O)cc2)cc1`: the “activity, negative = inhibition” value is 13.1%. On the same count and under the same terms, as for `CCc1cccc(CC)c1NC(=O)CN(CC(=O)O)CC(=O)O`, the figure is 2.74% [at 42.5 µM]. Still for that read-out and setting: the value for `CC(C)CCCCCOC(=O)CCS` was -6.02%. With `c1cnccn1`, the “activity, negative = inhibition” value was -1.71%.

With `CC(CCc1ccccc1)NCC(O)c1ccc(O)c(C(N)=O)c1` (configuration not stated), the “activity, negative = inhibition” value was -13.2%.

Consider `Cc1ccc(C(=O)O)cc1`, for which the “activity, negative = inhibition” value is 1.34%.
